Measurements reported in PubChem BioAssay (Tox21).
Records with an inconclusive call do not appear. Calls of active or inactive are those of the source. Calls follow the shape of the dose curve; as a rule, active = well fitted activation curve with a large enough effect in the signal ratio in the repeat runs (not every such curve was filed as active); inconclusive = weak or mixed curves; inactive = flat fitted curve, though single readings scatter; the % refers to the signal ratio.

Assay: qHTS assay to identify small molecule agonists of the hypoxia (HIF-1) signaling pathway (AID 1224846)
Conditions: HRE-bla ME-180 cells, beta-lactamase ratio, 17 h; series mostly up to 76.8 µM
Text: U.S. Tox21 Program National Center for Advancing Translational Sciences [NCATS] NIH Chemical Genomics Center [NCGC] U.S. Environmental Protection Agency [EPA] National Institutes of Environmental Health Sciences [NIEHS] National Toxicology Program [NTP] U.S. Food and Drug Administration [FDA] Tox21 Assay Overview: Hypoxia-inducible factor-1 (HIF-1) is the major hypoxia-regulated transcription factor that controls cellular responses to low oxygen concentration. HIF-1 is composed of two subunits: hypoxia responsive HIF-1-alpha and constitutively expressed HIF-1-beta, which is also known as aryl hydrocarbon receptor nuclear translocator. During hypoxic conditions, HIF-1-alpha heterodimerizes with HIF-1-beta and translocates into the nucleus where the HIF-1 complex binds to the hypoxia-response element (HRE) and activates expression of target genes such as VEGF (vascular endothelial growth factor). The HIF-1 pathway is essential to normal growth and development, and is involved in the pathophysiology of cancer, inflammation, and ischemia. Using a beta-lactamase reporter-gene under control of the hypoxia response element, a cell-based assay [CellSensor(TM) HRE-bla ME-180 from Life Technologies, Carlsbad, CA] was used to measure hypoxia-induced signaling. Tox21 10K library compounds were measured for their ability to induce the reporter gene activity.
Tox21 Assay Protocol Summary: HRE-bla ME-180 cells were dispensed at 2,000 cells per well in 6 uL of assay medium containing 0.5% dialyzed FBS into black wall/clear-bottom 1536-well plates using a Multidrop Combi (Thermo Scientific, Waltham, MA) dispenser. After the assay plates were incubated at 37C and 5% CO2 for 5 hrs, 23 nL of compounds dissolved in DMSO, positive controls or DMSO only was transferred to each well of the assay plate using a Pintool station (Kalypsys, San Diego, CA). The assay plates were incubated at 37C and 5% CO2 for 17 hrs. One uL of LiveBLAzerTM B/G FRET substrate (CCF4-AM) (Life Technologies) was added to each well using a Flying Reagent Dispenser (Aurora Discovery, San Diego, CA).

SMILES	outcome
C=CCOC(=O)CC(C)C	inactive
CN(C)C=O	inactive
CC1(C)O[C@@H]2[C@@H](CO[C@@]3(COS(N)(=O)=O)OC(C)(C)O[C@@H]23)O1	inactive
NC(=O)N1c2ccccc2C=Cc2ccccc21	inactive
O=[N+]([O-])c1ccc(O)cc1	inactive
Nc1cccc(N)c1	inactive
CN(C)Cc1cc(CN(C)C)c(O)c(CN(C)C)c1	inactive
COc1ccc(O)cc1	inactive
CC(O)COc1ccccc1 (stereo not given)	inactive
c1ccc2[nH]c(-c3cscn3)nc2c1	inactive
CCCCCCCCCCCCCC(=O)OC(C)C	inactive
O=C(O)Cc1cccc2ccccc12	inactive
CCCCOCCOCCOC(C)=O	inactive
NCCNc1cccc2ccccc12	inactive
CCCCC/C(C=O)=C\c1ccccc1	inactive
COC(=O)c1ccc(C=O)cc1	inactive
OC[C@@H](O)[C@@H](O)[C@H](O)[C@H](O)CO	inactive
O=c1cc[nH]c(=O)[nH]1	inactive
CC(C)(C)CC(C)(C)c1ccc(O)c(-n2nc3ccccc3n2)c1	inactive
COc1ccccc1O	inactive

SMILES	outcome
C[C@]12CC[C@@H]3c4ccc(O)cc4CC[C@H]3[C@@H]1CCC2=O	inactive
CCCCNC(=O)NS(=O)(=O)c1ccc(N)cc1	inactive
Cc1c(N(C)CS(=O)(=O)O)c(=O)n(-c2ccccc2)n1C	inactive
CC(=O)/C=C/C1=C(C)CCCC1(C)C	inactive
CC(C)(C)NCC(O)c1ccc(O)c(CO)c1 (stereo not given)	inactive
C=CC(=O)NC(C)(C)CS(=O)(=O)O	inactive
CC(C)CC(C)CC(O)CC(C)C (stereo not given)	inactive
OCCCc1ccccc1	inactive
COc1ccccc1NC(=O)CC(C)=O	inactive
N[C@@H](Cc1c[nH]c2ccccc12)C(=O)O	inactive
C1CNCCN1	inactive
Cc1ccc(O)c(-n2nc3ccccc3n2)c1	inactive
CCCCCCCCOc1ccc(C(=O)c2ccccc2)c(O)c1	inactive
C[C@]12CC[C@@H]3c4ccc(O)cc4C[C@@H](CCCCCCCCCS(=O)CCCC(F)(F)C(F)(F)F)[C@H]3[C@@H]1CC[C@@H]2O (stereo not given in full)	inactive
C[C@]12C=CC(=O)C=C1CC[C@@H]1[C@@H]2C(=O)C[C@@]2(C)[C@H]1CC[C@]2(O)C(=O)CO	inactive
CCOCCO	inactive
C[C@]12C[C@H](O)[C@H]3[C@@H](CCC4=CC(=O)CC[C@@]43C)[C@@H]1CC[C@@H]2C(=O)CO	inactive
COCC(C)N (stereo not given)	inactive
O=c1c(-c2ccc(O)cc2)coc2cc(O)cc(O)c12	inactive
O=C1CCCCCN1	inactive
